# CYP2C19 act: activators of human cytochrome P450 2C19; P33261; recombinant CYP2C19, luciferin-H EGE luminescence; hits give high values; 0 = fully inhibited enzyme, 1 = untreated enzyme; activation factor at 5 µM; 96,000 tested, under 10 active;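 active means activation factor of at least 2 at 5 µM in the primary screen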
# CYP2C9 inh: human CYP2C9 inhibition | CYP2C9 Supersomes, luciferin-H conversion, luminescence | inhibition, % at 5 µM | 20% of 96,000 active | P11712;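 active means blocking of liver enzyme CYP2C9 beyond about 50% at 5 µM, limit read from the data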
# CD11b adhes inh: CD11b/CD18-fibrinogen binding inhibition. AID 1497. K562 CD11b/CD18 adhesion to fibrinogen, ATPlite luminescence; Mn2+ added to activate the integrin. P05107+P11215. inhibition, % at 10 µM. 0.54% of 93,000 active;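 active means primary inhibition of 50% or more at 10 µM, then 40% or more on retest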
# Target sequence (P05107 whole entry, looked up, other chains not shown): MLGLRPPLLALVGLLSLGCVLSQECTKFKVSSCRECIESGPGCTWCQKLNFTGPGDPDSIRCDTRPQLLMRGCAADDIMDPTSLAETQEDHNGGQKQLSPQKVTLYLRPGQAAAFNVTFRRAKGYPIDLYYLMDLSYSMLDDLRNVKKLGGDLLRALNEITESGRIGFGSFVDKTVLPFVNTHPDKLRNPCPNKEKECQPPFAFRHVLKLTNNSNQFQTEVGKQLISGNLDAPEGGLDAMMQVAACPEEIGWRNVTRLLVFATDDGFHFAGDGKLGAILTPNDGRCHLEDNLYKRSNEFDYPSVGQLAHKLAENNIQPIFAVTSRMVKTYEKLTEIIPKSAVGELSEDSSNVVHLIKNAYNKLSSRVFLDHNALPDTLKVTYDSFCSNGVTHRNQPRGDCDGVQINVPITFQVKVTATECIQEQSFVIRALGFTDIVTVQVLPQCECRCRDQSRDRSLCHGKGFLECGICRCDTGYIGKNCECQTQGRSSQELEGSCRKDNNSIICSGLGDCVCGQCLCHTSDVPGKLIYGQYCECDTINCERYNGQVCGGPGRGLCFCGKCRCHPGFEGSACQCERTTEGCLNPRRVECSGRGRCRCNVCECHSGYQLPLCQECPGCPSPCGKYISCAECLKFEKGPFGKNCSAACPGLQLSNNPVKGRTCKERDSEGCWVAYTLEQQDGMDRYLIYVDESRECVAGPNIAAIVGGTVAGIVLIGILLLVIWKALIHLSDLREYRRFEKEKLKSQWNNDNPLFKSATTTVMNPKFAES
# CYP2C19 inhib: blocks human cytochrome P450 2C19. P33261. AID 778. inhibition, % at 5 µM. 21% of 96,000 active. CYP2C19 Supersomes, luciferin-H EGE luminescence, 30 min;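 active means CYP2C19 inhibition above a set limit at 5 µM in the primary screen, cut at about 50% in these data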
# CD11b adhes enh: CD11b/CD18-fibrinogen binding enhancement | activation, % at 10 µM | K562 CD11b/CD18 adhesion to fibrinogen, ATPlite luminescence | AID 1499 | 0.07% of 93,000 active;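 active means 10 µM primary screen giving 50% or more activity, confirmed by 40% or more on retest at that dose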
# CYP2C9 act: activators of human CYP2C9. activation factor at 5 µM. recombinant CYP2C9, luciferin-H conversion, luminescence; hits give high values; factor 1 = untreated enzyme, 0 = blocked. P11712. AID 1024. 1.4% of 96,000 active;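 active means activation factor of 2 or more for CYP2C9 at a 5 µM dose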
# A number is an active result; 0 = inactive; - = not tested or not shown. This is a sample that favours compounds with a hit; in the whole collection about 28% have one here.
SMILES,CYP2C19 act,CYP2C9 inh,CD11b adhes inh,CYP2C19 inhib,CD11b adhes enh,CYP2C9 act
CCCc1nnc(NC(=O)Cn2c(=O)oc3ccccc32)s1,0,54.1,0,0,0,0
Fc1ccc(NC(=S)N2N=CCC2c2ccccc2)cc1 (stereo unspecified),0,0,0,63.8,0,0
CCC(=O)Nc1ccc(S(=O)(=O)c2ccc(NC(=O)CC)cc2)cc1,0,69.9,0,0,0,0
Cc1ccc(Cl)c(OC(=O)c2nn(C(C)C)c(=O)c3ccccc23)c1,-,-,0,-,0,-
O=C(CN1CCCC1)Nc1ccc(-c2nc3cc(NC(=O)CN4CCCC4)ccc3o2)cc1,0,0,0,0,0,0
O=C(Cc1ccccc1[N+](=O)[O-])NCCSCc1c(F)cccc1Cl,0,0,-,0,-,0
CCOCCCn1c(SCC(=O)/C(C#N)=C(\C)N)nc2ccccc2c1=O,-,-,0,-,0,-
CS(=O)(=O)Nc1ccc(C(=O)N2CCCCC2)cc1,0,0,0,0,0,0
CCCCCCOC(=O)Cc1c(C)nc(-c2ccccc2)[nH]c1=O,0,0,-,0,-,0
COC(=O)c1ccccc1NC(=O)/C=C/c1cc(OC)c(OC)c(OC)c1,0,0,0,0,0,0
CCCOc1ccc(S(=O)(=O)NCCCN2CCOCC2)c2ccccc12,0,0,0,98.8,0,0
O=C(/C=C/c1ccccc1)CC(O)(c1ccccc1)C(F)(F)F (stereo unspecified),0,0,0,65,0,0
COc1ccc(Cl)cc1S(=O)(=O)N1CCN(C)CC1,0,0,0,55.1,0,0
Fc1ccc(C[n+]2csc3ccccc32)cc1,0,60,-,0,-,0
Cc1ccc(S(=O)(=O)N(CC(O)CN2C(=O)NC(C)(C)C2=O)c2ccccc2)cc1 (stereo unspecified),0,0,-,0,-,0
O=C(CN1CCN(c2ccccn2)CC1)Nc1ccccc1,0,0,0,56,0,0
CCOC(=O)c1cccc(Nc2nc(C)cc(C)n2)c1,0,0,0,0,0,0
Cn1ccnc1SCc1ccc([N+](=O)[O-])cc1,0,0,0,55,0,0
O=C(c1cnn2ccccc12)N(Cc1ccco1)C1CCCC1,0,0,0,60,0,0
COc1ccccc1N(CC(=O)NC1CCCC1)C(=O)c1csnn1,0,0,0,90.9,0,0
CC(C)(C)OCC(NC(=O)C(CC(N)=O)NC(=O)OC(C)(C)C)C(=O)OC(C)(C)C (stereo unspecified),0,0,0,0,0,0
CN=C(C)c1c(O)c2ccccc2oc1=O,0,0,0,0,0,0
CCOc1cc(/C=N/NC(=O)c2cccc([N+](=O)[O-])c2)ccc1OS(=O)(=O)c1ccccc1,0,59.1,-,57.2,-,0
O=C(OCn1nnc2ccccc2c1=O)c1ccc(S(=O)(=O)N2CCOCC2)cc1,0,0,0,0,0,0
CCC(=O)N(Cc1cc2cc(OC)ccc2[nH]c1=O)c1ccc(C)cc1C,0,55,0,0,0,0
SMILES,CYP2C19 act,CYP2C9 inh,CD11b adhes inh,CYP2C19 inhib,CD11b adhes enh,CYP2C9 act
COc1ccc(S(=O)(=O)CCc2nc3ccccc3s2)cc1,0,0,0,76,0,0
CCCOC(=O)C(C)n1cnc2sc(C)c(C)c2c1=O (stereo unspecified),0,55.7,0,69.7,0,0
COc1cc(OC)c(OC)cc1/C=N/NC(=S)NCC1CCCO1 (stereo unspecified),0,65,0,0,0,0
N#Cc1ccc(CSc2nnc(-c3ccccn3)n2-c2ccccc2)cc1,0,0,0,78,0,0
Cc1cccc(-n2ncc3c(NC(C)C)ncnc32)c1,0,0,0,0,0,0
CCOC(=O)N1CCC(NC(=O)c2ccc(CS(=O)(=O)c3ccccc3C)o2)CC1,0,77.3,0,0,0,0
CCCOC(=O)c1ccc(OCC(O)CN2CCN(C(=O)c3ccccc3)CC2)cc1 (stereo unspecified),0,64.0,0,0,0,0
CCC(C)(C)n1nnnc1CN(Cc1ccco1)Cc1cc2cc3c(cc2[nH]c1=O)OCO3,0,0,0,0,0,0
